# From PubChem BioAssay
# VP16 counter – Gal4-VP16 reporter inhibition counter-screen; Potency, µM (titrated, usually from 53.6 µM), inactives show at the highest dose activity, negative = inhibition, most hits filed as inhibitors; AID 2546; Drosophila S2 Gal4-VP16 UAS-luciferase, luminescence, 20 h; actives 3.5% (n = 310,000);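 note: Gal4-VP16 expression switched on by copper sulfate through the metallothionein promoter; % is set by controls: 0 for no effect and ±100 for the full control effect; nearly all actives have a fitted effect of over 50% in size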
# GLP1R ag – activates the human GLP-1 receptor | Potency, µM (series often up to 45.6 µM), inactives show at the top dose activation, actives largely listed as activators | actives 0.007% (n = 380,000) | P43220 | AID 624172 | HEK293 GLP-1R CRE-luciferase, luminescence, 4-6 h; cells express a hypersensitive GLP-1R form; note: % of control where 0% means no effect
# HEK293 tox – cytotoxicity counter-screen for GLP-1 receptor inverse agonists; actives 0.13% (n = 410,000); HEK293 cAMP-luciferase reporter cells, luminescence, 24 h; Potency, µM (doses to about 38.3 µM), for inactives: at the highest dose activity change, negative = inhibition, actives largely listed as inhibitors;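 note: loss of luciferase light is scored as toxicity; % is set by controls: 0 for no effect and ±100 for the full control effect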
#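 A 23 nL compound transfer followed 12 hours of cell culture at 37 deg C; exposure then lasted 24 hr. Luciferase assay detection reagent was dispensed and plates read for luminescence after a 12 min room-temperature wait.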
# GLP1R inv ag – GLP-1 receptor (human) inverse agonism. Potency, µM (doses to about 38.3 µM), without a hit: at the top dose activity change, negative = inhibition, actives largely listed as inhibitors. HEK293 GLP-1R CRE-luciferase, luminescence, 24 h; GLP-1R form is constitutively active. P43220. AID 624417. actives 1.6% (n = 410,000); note: % is set by controls: 0 for no effect and ±100 for the full control effect; nearly all actives have a fitted effect of over 55% in size
#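 Stable HEK293 clone (constitutively active GLP-1R + cAMP-response luciferase); 200 cells/uL plated, 12 h pre-culture, compound 24 hr, 37 deg C/5% CO2; detection reagent 12 min RT; luminescence.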
# RORgamma inh – ROR gamma (mouse) transcription inhibition | P51450 | Drosophila S2 Gal4-RORgamma UAS-luciferase reporter, 20 h | Potency, µM (series often up to 53.6 µM), for inactives: at the top dose activity change, negative = inhibition, actives largely listed as inhibitors | actives 5.4% (n = 310,000); note: % is set by controls: 0 for no effect and ±100 for the full control effect; nearly all actives have a fitted effect of over 60% in size
# Target sequence (P51450 whole entry, looked up, the tested form may be a part): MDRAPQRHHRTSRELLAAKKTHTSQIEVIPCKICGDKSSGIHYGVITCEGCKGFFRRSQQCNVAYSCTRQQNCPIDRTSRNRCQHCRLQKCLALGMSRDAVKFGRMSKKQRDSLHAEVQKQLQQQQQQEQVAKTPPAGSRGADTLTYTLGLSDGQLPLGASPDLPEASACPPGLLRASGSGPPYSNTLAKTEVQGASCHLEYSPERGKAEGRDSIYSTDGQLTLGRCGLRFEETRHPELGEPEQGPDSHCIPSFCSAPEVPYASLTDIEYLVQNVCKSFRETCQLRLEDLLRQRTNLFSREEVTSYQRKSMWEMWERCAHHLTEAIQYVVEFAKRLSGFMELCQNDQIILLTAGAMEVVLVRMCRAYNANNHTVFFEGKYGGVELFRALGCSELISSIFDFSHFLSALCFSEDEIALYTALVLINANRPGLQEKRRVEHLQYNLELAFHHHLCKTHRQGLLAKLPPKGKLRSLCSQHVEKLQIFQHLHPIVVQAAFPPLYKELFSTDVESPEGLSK
#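 Compounds are pin-transferred onto Drosophila Schneider cells expressing a copper-inducible Gal4–ROR gamma transactivation domain fusion. After 1 hr, copper sulfate is added to 700 uM final; luciferase is read 20 hr later.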
# The depositor's hits bear a star; i = inactive; ? = inconclusive; . = no result given; [ ] = dose if it differs, or a comment. Shown are actives, neighbours in structure and some others; about 5.9% of the full set was active somewhere. Calls come from the whole dose curve; as a rule, active = well fitted curve in the direction sought with a large enough effect; inconclusive = small, poorly fitted or top-dose-only effect, or another doubt; inactive = no such curve, though single readings can be large; an effect the other way counts as inactive or inconclusive. Potency is the fitted concentration of half-maximal effect.
SMILES,VP16 counter,GLP1R ag,HEK293 tox,GLP1R inv ag,RORgamma inh
CC(C)C[C@@H](CC(=O)N[C@@H](CCC(=O)O)CC(=O)O)NC(=O)[C@@H]1CCCC[C@H]1NC(=O)C[C@H](CCCN)NC(=O)C[C@H](CO)NC(=O)[C@@H]1CNCC[C@H]1N,1%,.,.,.,-10%
C=CCSc1nc2ccccc2n1C(=O)/C=C/c1ccc(OC)c(OC)c1,11µM*,-10%,?,59%,5µM*
Cc1ccc(S(=O)(=O)Cc2ccc(C(=O)N3CCN(c4cccc(C)c4C)CC3)o2)cc1,3%,13%,?,5µM*,14%
CC(C)(C)C(=O)NC(=S)Nc1ccc(F)cc1,?,1%,-9%,3%,10µM*
CCOc1ccc(CNC(=S)N/N=C/c2ccncc2)cc1,13µM*,-5%,?,?,10µM*
Cc1cccc(C(=O)N[C@H](C(=O)Nc2cc(S(=O)(=O)N3CCCCC3)ccc2C)C(C)C)c1,-10%,-4%,-6%,10µM*,35%
Cc1ccc2nc(NC(=O)C3CC3C)sc2c1 (configuration not stated),-13%,9%,-15%,0%,7.1µM*
COc1ccc(-c2oc(NC(=O)CSc3nncn3C)c(C#N)c2-c2ccc(OC)cc2)cc1,6%,-8%,-36%,1.6µM*,22%
O=C(NNC(=S)Nc1ccccc1)c1cc(-c2cccnc2)nc2ccccc12,-12%,2%,-24%[7.66 µM],?,-35%
Cc1ccc(NC(=O)CN2C(=O)COc3ccc(S(=O)(=O)N4CCCCC4)cc32)cc1N(C)C,.,.,-3%,?,.
CCNC(=O)CC1C(=O)N(CC)C(=S)N1NC(=O)c1ccc(Cl)cc1 (configuration not stated),5%,-8%,8%,14%,-10%
CCOC(=O)c1c(C)[nH]c(C(=O)CSc2nnc(-c3ccncc3)n2CC)c1C,-4%,9%,3%,5%,-6%
COC(=O)c1sc2cccc(F)c2c1S(=O)(=O)Nc1cc(C)c(Cl)cc1OC,.,.,4%,?,.
Cc1ccc(-c2cn3nc(C)c(C)nc3n2)cc1,10µM*,-36%,i,1.4µM*,7.9µM*
C=C1CCN([C@@H](CC(C)C)C(=O)NCc2ccc(Cl)c(Cl)c2)S(=O)(=O)c2ccccc21,.,-2%,3%,11µM*,.
CCCCn1nnc(NC(=S)NC(=O)c2ccc(-c3cccc(Cl)c3Cl)o2)n1,1.1µM*,0%,?,?,1.3µM*
C=CCN(CC=C)S(=O)(=O)c1ccc(C(=O)Nc2nnc(COC)o2)cc1,7.1µM*,-7%,-6%,-22%,2µM*
c1ccc(Oc2nc(Oc3ccccc3)nc(N3CCOCC3)n2)cc1,3%,-1%,5%,7.9µM*,6%
CCOC(=O)C1(Cc2ccc(OC)cc2)CCN(S(C)(=O)=O)CC1,0%,-2%,-10%,27%,33%
O=C(CSc1nnc(-c2cccs2)n1CC1CCCO1)N1CCCC1 (configuration not stated),2%,0%,4%,17%,21%
COc1ccc(OC2CCN(S(=O)(=O)c3cccc(F)c3)CC2)cc1,3%,9%,-2%,?,21%
O=C(CCCn1c(=S)[nH]c2ccsc2c1=O)Nc1ccc(F)cc1,.,4%,-2%,25%,.
O=C(NC1CCCCCC1)C1CCN(C(=O)N2CCOc3ccc(Cl)cc32)CC1,.,.,-13%,17%,.
S=c1[nH]ncn1/N=C/c1cccc(Oc2ccccc2)c1,7.1µM*,-3%,?,14%,2.8µM*
c1ccc2c(N3CCNCC3)nc(-c3ccoc3)nc2c1,-6%,.,.,.,15%
COC(=O)CN1C(C)=Nc2ccc(C)cc2C1c1ccccc1 (configuration not stated),-7%,12%,?,-2%,0%
CN(Cc1ccccc1)C(=O)c1cc2c(s1)-c1ccc(Cl)cc1SC2,.,.,-2%,?,.
